According to PubChem BioAssay AID1159580 (chemical genetic matrix, 2015):
Several values for one entry are separate records, joined by “and”; a condition that tells them apart may be missing. Equal entries are not always repeated. The whole screen tested about 5,500 compounds, of which about 2,000 (36%) were called active. Roughly 18% stayed inconclusive and do not appear here. Cut-off read from the data, not from the text of the source: active = normalized growth mostly below about 0.91 (no sharp cut-off); inconclusive = no clear call, values can overlap the other calls; inactive = mostly above about 0.92. This is one part of the list.

Test: chemical genetic growth profiling, strain panel (AID 1159580);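 note: tested at 20 µM; growth read once vehicle control cultures reached saturation at 30 °C; 1 = growth at the plate median or of vehicle wells; lower values mean less growth of the strain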
Conditions: S. cerevisiae deletion strains, growth OD

Measured: normalized growth

COC1=C(OC)C(=O)C(C/C=C(\C)CC/C=C(\C)CC/C=C(\C)CC/C=C(/C)CC/C=C(\C)CC/C=C(\C)CC/C=C(\C)CC/C=C(\C)CC/C=C(\C)CCC=C(C)C)=C(C)C1=O
inactive: locus YAL013W, strain DEP1, hits give low values 0.999 | locus YAL021C, strain ccr4, hits give low values 0.983 | locus YAL026C, strain drs2, hits give low values 0.97 | locus YAL030W, strain snc1, hits give low values 0.989 | locus YBL061C, strain skt5, hits give low values 0.996 | locus YBR009C, strain hhf1, hits give low values 1.01 | locus YBR021W, strain FUR4, hits give low values 1.07 | locus YBR023C, strain chs3, hits give low values 0.978 | locus YBR171W, strain sec66, hits give low values 0.973 | locus YBR229C, strain ROT2, hits give low values 0.959 | locus YBR231C, strain swc5, hits give low values 0.974 | locus YBR279W, strain paf1, hits give low values 0.989 | locus YCL011C, strain gbp2, hits give low values 0.96 | locus YCL016C, strain dcc1, hits give low values 0.994 | locus YCL029C, strain bik1, hits give low values 0.969 | locus YCL069W, strain vba3, hits give low values 0.972 | locus YCR088W, strain abp1, hits give low values 0.972 | locus YDL005C, strain med2, hits give low values 0.977 | locus YDL035C, strain GPR1, hits give low values 1.03 | locus YDL040C, strain nat1, hits give low values 0.983 | locus YDL074C, strain BRE1, hits give low values 1.11 | locus YDL101C, strain DUN1, hits give low values 0.982 | locus YDL134C, strain PPH21, hits give low values 1.01 | locus YDL185W, strain tfp1, hits give low values 0.991 | locus YDL192W, strain arf1, hits give low values 1.02 | locus YDR001C, strain nth1, hits give low values 0.989 | locus YDR069C, strain doa4, hits give low values 0.96 | locus YDR101C, strain arx1, hits give low values 1.02 | locus YDR137W, strain rgp1, hits give low values 0.983 | locus YDR159W, strain sac3, hits give low values 0.963 | locus YDR162C, strain NBP2, hits give low values 0.972 | locus YDR195W, strain ref2 0.963 | locus YDR297W, strain sur2, hits give low values 0.975 | locus YDR318W, strain mcm21, hits give low values 0.984 | locus YDR334W, strain swr1, hits give low values 0.969 | locus YDR335W, strain msn5, hits give low values 0.974 | locus YDR388W, hits give low values 1 | locus YDR392W, strain spt3, hits give low values 0.967 | locus YDR502C, strain sam2, hits give low values 0.989 | locus YEL003W, strain gim4, hits give low values 0.983 | locus YEL037C, strain rad23, hits give low values 0.981 | locus YEL061C, strain CIN8 (second series), hits give low values 0.941 | locus YEL061C, strain CIN8, hits give low values 1.01 | locus YER015W, strain faa2, hits give low values 0.979 | locus YER016W, strain bim1, hits give low values 0.978 | locus YER110C, hits give low values 0.983 | locus YER111C, strain swi4, hits give low values 0.958 | locus YER155C, strain BEM2 (second series), hits give low values 0.982 | locus YER155C, strain BEM2, hits give low values 1 | locus YER167W, strain BCK2, hits give low values 1 | locus YFR010W, strain ubp6, hits give low values 0.964 | locus YGL078C, strain dbp3, hits give low values 1.01 | locus YGL086W, strain mad1, hits give low values 1.04 | locus YGL167C, strain pmr1, hits give low values 0.981 | locus YGL173C, strain kem1, hits give low values 0.982 | locus YGL227W, strain vid30, hits give low values 0.96 | locus YGL240W, strain doc1, hits give low values 0.974 | locus YGL248W, strain PDE1, hits give low values 0.999 | locus YGL253W, strain hxk2, hits give low values 0.988 | locus YGR078C, strain PAC10, hits give low values 0.996 | locus YGR135W, strain pre9, hits give low values 1 | locus YGR252W, strain gcn5, hits give low values 1.02 | locus YHR013C, strain ard1, hits give low values 0.957 | locus YHR027C, strain rpn1, hits give low values 0.968 | locus YHR030C, strain SLT2, hits give low values 1.02 and 1.01 | locus YHR079C, strain IRE1 (second series), hits give low values 0.986 | locus YHR079C, strain IRE1, hits give low values 1.02 | locus YHR094C, strain hxt1, hits give low values 0.999 | locus YHR129C, strain ARP1, hits give low values 1.01 | locus YHR142W, strain chs7, hits give low values 0.972 | locus YHR200W, strain rpn10, hits give low values 0.976 | locus YIL066C, strain RNR3, hits give low values 1.01 | locus YIL073C, strain SPO22, hits give low values 1.03 | locus YIL125W, strain kgd1, hits give low values 0.998 | locus YIR030C, strain dcg1, hits give low values 0.995 | locus YJL092W, strain hpr5, hits give low values 0.958 | locus YJL095W, strain BCK1 (second series), hits give low values 0.973 | locus YJL095W, strain BCK1, hits give low values 1.01 and 0.989 | locus YJL115W, strain asf1, hits give low values 0.969 | locus YJL129C, strain trk1, hits give low values 0.979 | locus YJL134W, strain LCB3, hits give low values 0.991 | locus YJL154C, strain vps35, hits give low values 0.976 | locus YJL164C, strain tpk1, hits give low values 0.999 | locus YJL166W, strain qcr8, hits give low values 0.978 | locus YJL168C, strain set2, hits give low values 0.994 | locus YJL187C, strain SWE1 (second series), hits give low values 0.985 | locus YJL187C, strain SWE1, hits give low values 0.984
